One test addresses Albumin (Bos taurus) (UniProt P02769). Description: compounds binding labelled BSA control protein – biochemical, small-molecule microarray, Alexa647 label, 635/667 nm fluorescence, artefact control for SMM control protein annotation, profiling panel (AID 1118).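 Also: score merges 667 nm emission intensity and signal-to-noise per printed compound spot.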 The conditions noted are these: BSA-A647 binding, fluorescence 635 nm, higher = more signal.
A short description of test [1]: probe aXIP binding to arrayed compounds – biochemical, NeuroSMM set, 635/667 nm fluorescence, primary screen (AID 1119).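 Also: probe is the protein aXip251-270 applied at 1 µg/mL to compound-printed slides; binding of probe to printed compounds measured as 667 nm fluorescence plus signal to noise.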 The note with it: small-molecule microarray, higher = more signal, called active from +8 up or from −8 down.
Test [2] is described as follows: probe aNOTCH3 binding on compound microarray – biochemical, small-molecule microarray, 635/667 nm fluorescence, primary screen (AID 1120).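 Also: probe is a biotin-tagged antibody raised against NOTCH3 rather than NOTCH3 protein; score merges spot fluorescence near 667 nm with spot signal to noise.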 The note with it: higher = more signal.
A short description of test [3]: probe aNOTCH2 binding on compound microarray – biochemical, small-molecule microarray, 635/667 nm fluorescence, primary screen (AID 1121).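 Also: score merges feature fluorescence read at 667 nm with its signal to noise.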 The note with it: higher = more signal.
Test [4] addresses Carbonic anhydrase 2 (Homo sapiens) (UniProt P00918). Description: compounds binding carbonic anhydrase 2 – biochemical, small-molecule microarray, Alexa647-labelled CAII, profiling panel (AID 1122). The conditions noted are these: CAII-A647 binding fluorescence, higher = more signal.
Test [5] can be described thus: COS7 lysate on small-molecule microarray, probe aHis, 635 nm (AID 1123).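 Also: z-score combines 667nm fluorescence intensity with signal-to-noise per printed compound spot.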 The conditions noted are these: COS7 cell lysate, fluorescence, higher = more signal.
The nature of test [6]: probe aLAP1 signal on lysate-treated microarray – cell lysate, small-molecule microarray, COS7 lysate, primary screen (AID 1124).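 Also: lysate comes from COS7 cells expressing LAP1 and is applied at 0.3 µg/mL; score merges spot fluorescence near 667 nm with signal-to-noise over triplicate slides.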 The conditions noted are these: probe aLAP1, fluorescence, higher = more signal.
The next test concerns Sam68 (KHDRBS1). Description: compounds binding KHDRBS1 protein – biochemical, small-molecule microarray, 635 nm fluorescence, primary screen (AID 1125).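 Also: score merges 667 nm channel intensity with signal to noise over triplicate slides.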 The conditions noted are these: higher = more signal.
Test [7] concerns Chordin-like protein 2 (CHRDL2). Description: compounds binding chordin-like 2 – biochemical, small-molecule microarray, 635 nm fluorescence, primary screen (AID 1126).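 Also: printed compound slides probed with Chrdl2 protein at 4 µg/mL for 1 h at 4 C; score merges 667 nm emission intensity with signal to noise over three replicate slides.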 The conditions noted are these: fluorescence 635 nm, higher = more signal.
The target of test [8] is Concanavalin-A (Canavalia ensiformis) (UniProt P02866). Description: compounds binding concanavalin A lectin – biochemical, small-molecule microarray, Alexa647 label, 635 nm, artefact control for SMM control protein annotation, primary screen (AID 1127).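 Also: z combines 667 nm emission intensity with signal-to-noise across three replicate slides.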 The note with it: ConA-A647 binding fluorescence, higher = more signal.
A short description of test [9]: compounds binding Alexa647 anti-His antibody – biochemical, small-molecule microarray, 635 nm fluorescence, artefact control for SMM control protein annotation, primary screen (AID 1128).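 Also: score merges feature fluorescence with signal-to-noise for each printed compound spot.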 The conditions noted are these: higher = more signal.
Test [10] concerns Human papillomavirus type 1a E7 protein (residues 1-88). Description: HPV1a E7 small-molecule binders, primary screen, biochemical, small-molecule microarray, residues 1-88, 635 nm (AID 1129). The note with it: small-molecule microarray binding, fluorescence 635 nm; higher = more signal.
Test [11] concerns the target Focal adhesion kinase 1 (Homo sapiens) (UniProt Q05397). Description: PTK2 protein binding on printed compound slides – biochemical, small-molecule microarray, 635/667 nm fluorescence, BSA, DTT, primary screen (AID 1130).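 Also: composite of spot emission at 667 nm and signal to noise over triplicate slides.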 The note with it: 635 nm fluorescence, higher = more signal.
The subject of test [12] is Fibrinogen (Alexa647-labelled). Description: Alexa647-fibrinogen binding to printed small molecules – biochemical, small-molecule microarray, 635/667 nm fluorescence, artefact control for SMM control-protein annotation, profiling panel (AID 1131).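 Also: z-score merges 667 nm fluorescence with per-spot signal-to-noise over triplicate slides.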 The note with it: fibrinogen-A647 binding fluorescence, higher = more signal.
The target of test [13] is Follistatin (Homo sapiens) (UniProt P19883). Description: FST protein binding to printed compounds – biochemical, small-molecule microarray, 635/667 nm fluorescence, primary screen (AID 1132). The conditions noted are these: 635 nm fluorescence, higher = more signal.
The target of test [14] is Fibroblast growth factor 2 (Homo sapiens) (UniProt P09038). Description: basic fibroblast growth factor binding to printed compounds – biochemical, small-molecule microarray, 635/667 nm fluorescence, primary screen (AID 1133). The note with it: FGF2, fluorescence 635/667, higher = more signal.
Test [15] can be described thus: JC-1 mitochondrial potential readout, lung cancer cells – cell-based, A549, JC-1 fluorescence, basal, 24 h, 100 nL, profiling panel (AID 1138).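 Also: A549 lung adenocarcinoma cells under basal conditions with no added stimulus; test concentration not given here.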 The note with it: higher = more signal.
The test system of another test is Lefty1. Description: Lefty1 protein binding to printed compounds – biochemical, small-molecule microarray, 635/667 nm fluorescence, primary screen (AID 1139). The conditions noted are these: fluorescence 635/667, higher = more signal.
Test [16] relates to wheat germ agglutinin (Triticum aestivum), Alexa647-labelled. Description: Alexa647-WGA lectin binding to printed small molecules – biochemical, small-molecule microarray, 635/667 nm fluorescence, artefact control for SMM control-protein annotation, profiling panel (AID 1140).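 Also: score merges 667 nm feature emission with signal to noise over triplicate slides.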 The conditions noted are these: WGA-A647 binding, 635 nm fluorescence, higher = more signal.
Test [17] has as its target Luciferin 4-monooxygenase (Photinus pyralis) (UniProt P08659). Description: inhibition of purified Photinus pyralis luciferase – biochemical, luminescence, purified enzyme, 2006 set, primary screen (AID 1141).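 Also: cell-free assay with purified firefly luciferase at 100 ng per well in PBS; test concentration not given here.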 The conditions noted are these: purified firefly luciferase, SteadyGlo luminescence, 30 min; higher = more signal, called active from +8 up or from −8 down.

Molecules are shown by their SMILES. Active and inactive are the calls of the source.

Chain of Albumin (Bos taurus) (P02769 whole entry, looked up): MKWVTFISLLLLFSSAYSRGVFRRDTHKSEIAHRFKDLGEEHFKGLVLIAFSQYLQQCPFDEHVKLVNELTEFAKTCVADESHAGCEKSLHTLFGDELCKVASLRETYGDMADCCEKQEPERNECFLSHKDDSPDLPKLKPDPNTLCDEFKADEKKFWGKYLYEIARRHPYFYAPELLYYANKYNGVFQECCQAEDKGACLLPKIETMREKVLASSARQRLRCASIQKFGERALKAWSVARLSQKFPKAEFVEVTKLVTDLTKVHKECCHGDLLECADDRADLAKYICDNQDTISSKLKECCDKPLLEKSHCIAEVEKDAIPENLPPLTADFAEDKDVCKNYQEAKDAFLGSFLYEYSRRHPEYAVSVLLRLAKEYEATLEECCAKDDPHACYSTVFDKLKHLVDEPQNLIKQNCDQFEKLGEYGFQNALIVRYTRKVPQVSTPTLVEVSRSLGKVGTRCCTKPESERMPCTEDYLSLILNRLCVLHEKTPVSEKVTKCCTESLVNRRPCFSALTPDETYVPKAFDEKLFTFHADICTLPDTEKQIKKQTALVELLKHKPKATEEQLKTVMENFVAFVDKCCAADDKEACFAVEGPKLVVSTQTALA
Chain of Concanavalin-A (Canavalia ensiformis) (P02866 whole entry, looked up): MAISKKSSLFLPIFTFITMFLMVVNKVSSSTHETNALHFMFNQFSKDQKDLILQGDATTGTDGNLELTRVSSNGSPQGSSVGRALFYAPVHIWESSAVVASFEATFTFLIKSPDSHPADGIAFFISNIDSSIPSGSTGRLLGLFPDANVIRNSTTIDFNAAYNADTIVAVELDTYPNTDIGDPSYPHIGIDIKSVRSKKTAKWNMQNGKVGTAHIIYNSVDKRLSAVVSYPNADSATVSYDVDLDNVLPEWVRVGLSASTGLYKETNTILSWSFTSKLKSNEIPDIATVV
Chain of Luciferin 4-monooxygenase (Photinus pyralis) (P08659 whole entry, looked up): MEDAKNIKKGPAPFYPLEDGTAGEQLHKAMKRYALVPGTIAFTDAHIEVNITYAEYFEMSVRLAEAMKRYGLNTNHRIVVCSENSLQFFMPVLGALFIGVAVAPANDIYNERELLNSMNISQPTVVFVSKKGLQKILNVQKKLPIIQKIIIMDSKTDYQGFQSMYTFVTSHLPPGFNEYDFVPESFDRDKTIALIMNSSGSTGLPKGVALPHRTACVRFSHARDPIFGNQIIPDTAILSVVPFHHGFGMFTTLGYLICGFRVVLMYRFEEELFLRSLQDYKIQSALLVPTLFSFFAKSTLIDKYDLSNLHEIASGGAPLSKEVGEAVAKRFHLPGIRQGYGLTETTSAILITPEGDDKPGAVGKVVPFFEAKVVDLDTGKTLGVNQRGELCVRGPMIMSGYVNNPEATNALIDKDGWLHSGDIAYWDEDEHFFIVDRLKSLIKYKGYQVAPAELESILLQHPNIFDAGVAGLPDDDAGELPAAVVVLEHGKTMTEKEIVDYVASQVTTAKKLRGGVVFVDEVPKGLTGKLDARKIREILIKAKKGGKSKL
Chain of Focal adhesion kinase 1 (Homo sapiens) (Q05397 whole entry, looked up): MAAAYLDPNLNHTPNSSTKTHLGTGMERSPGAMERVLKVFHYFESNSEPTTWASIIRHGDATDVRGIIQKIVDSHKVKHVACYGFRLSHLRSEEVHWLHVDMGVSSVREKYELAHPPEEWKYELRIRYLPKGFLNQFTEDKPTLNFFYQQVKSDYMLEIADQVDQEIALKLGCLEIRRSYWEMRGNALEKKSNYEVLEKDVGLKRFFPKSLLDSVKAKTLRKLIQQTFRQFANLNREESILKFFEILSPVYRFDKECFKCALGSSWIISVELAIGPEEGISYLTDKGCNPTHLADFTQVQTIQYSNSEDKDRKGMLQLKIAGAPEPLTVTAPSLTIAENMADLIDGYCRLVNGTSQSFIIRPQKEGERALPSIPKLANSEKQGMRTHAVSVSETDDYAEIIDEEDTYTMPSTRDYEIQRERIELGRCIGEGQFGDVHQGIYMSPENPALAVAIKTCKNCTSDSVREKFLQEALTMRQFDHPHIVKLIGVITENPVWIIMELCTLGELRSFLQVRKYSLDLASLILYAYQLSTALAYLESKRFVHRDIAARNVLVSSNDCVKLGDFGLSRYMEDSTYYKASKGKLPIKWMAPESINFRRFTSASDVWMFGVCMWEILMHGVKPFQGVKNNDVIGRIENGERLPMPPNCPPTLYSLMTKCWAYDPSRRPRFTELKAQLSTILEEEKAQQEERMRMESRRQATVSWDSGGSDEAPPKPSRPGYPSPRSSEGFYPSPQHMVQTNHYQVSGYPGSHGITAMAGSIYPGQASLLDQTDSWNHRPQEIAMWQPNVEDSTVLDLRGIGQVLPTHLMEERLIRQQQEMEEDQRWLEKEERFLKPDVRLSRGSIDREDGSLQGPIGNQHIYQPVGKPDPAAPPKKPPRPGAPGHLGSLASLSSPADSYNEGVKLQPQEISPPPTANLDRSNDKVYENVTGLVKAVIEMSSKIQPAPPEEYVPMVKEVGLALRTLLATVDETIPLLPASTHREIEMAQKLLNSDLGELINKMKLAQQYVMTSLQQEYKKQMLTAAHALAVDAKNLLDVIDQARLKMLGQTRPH
Chain of Fibroblast growth factor 2 (Homo sapiens) (P09038 whole entry, looked up): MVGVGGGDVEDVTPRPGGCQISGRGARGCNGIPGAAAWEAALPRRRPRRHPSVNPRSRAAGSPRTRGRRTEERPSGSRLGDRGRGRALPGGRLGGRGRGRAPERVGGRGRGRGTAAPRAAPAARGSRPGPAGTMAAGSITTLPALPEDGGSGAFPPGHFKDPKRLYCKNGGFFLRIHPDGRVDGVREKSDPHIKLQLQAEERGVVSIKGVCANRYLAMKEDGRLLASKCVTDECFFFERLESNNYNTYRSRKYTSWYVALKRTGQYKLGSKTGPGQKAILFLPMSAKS
Chain of Follistatin (Homo sapiens) (P19883 whole entry, looked up): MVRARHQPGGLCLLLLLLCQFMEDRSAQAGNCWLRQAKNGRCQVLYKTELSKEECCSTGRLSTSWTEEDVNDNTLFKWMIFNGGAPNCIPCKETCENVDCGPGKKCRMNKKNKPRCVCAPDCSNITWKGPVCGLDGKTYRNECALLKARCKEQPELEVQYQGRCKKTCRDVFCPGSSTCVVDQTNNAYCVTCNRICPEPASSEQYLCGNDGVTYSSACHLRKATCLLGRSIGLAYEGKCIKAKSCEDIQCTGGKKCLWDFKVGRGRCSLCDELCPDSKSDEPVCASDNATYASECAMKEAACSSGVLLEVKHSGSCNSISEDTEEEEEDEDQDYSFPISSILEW

In the case of `O=C1CCCC2OC12C(O)CCc1ccccc1` (stereo not given), the composite z-score in the test with Albumin (Bos taurus) is -0.0592; in test [2], -0.0581; in test [3], -0.185; in test [4] it was -0.22; in test [5], -0.324; in test [6], -0.2. Further, the composite z-score in the test with Sam68 (KHDRBS1) is 0.17; in [7], 0.594; in test [8] it was 0.594; in test [9], 0.259; in test [10], -0.0206; in [11], 0.0538. Moreover, the composite z-score in test [12] is 0.558; in [13], 0.321; in test [14], 0.268; with Lefty1, 0.279; in [16], -0.0681. Moreover, the composite Z-score in test [1] is 0.319 (inactive). The z-score in test [15] is 0.112; in test [17] it was -0.443 (inactive).

Take `O=C1c2ccccc2[C@@]2(Cc3ccccc3N(C3CC3)C2=O)[C@H](c2ccc(CO)cc2)N1Cc1ccccc1C(F)(F)F`: the composite z-score with Albumin (Bos taurus) is -0.259; in [2], 0.062; in test [3], -0.0248; in [4] it was 0.82; in [5], -0.0061; in test [6] it was 0.439. Besides, the composite z-score is 0.219 in the test on Sam68 (KHDRBS1); -0.338 in test [7]; -0.657 in test [8]; 0.534 in [9]; -0.453 in [10]; 0.13 in test [11]. Also, the composite z-score is -1.41 in [12]; -1.41 in test [13]; -1.09 in test [14]; -1.32 in the test with Lefty1; 0.286 in [16]. The composite Z-score in [1] is -0.174 (inactive). The z-score in test [15] is -0.511; in test [17], 0.62 (inactive).

Take `C[C@@H](c1ccccc1)N1C(=O)[C@H]2[C@H]3[C@H](O)[C@H](O)CC(=NNC(=O)OCc4ccccc4)[C@H]3CC[C@H]2C1=O`: the composite z-score with Albumin (Bos taurus) was 0.3; in [2], -0.046; in test [3], -0.0978; in test [4], -0.112; in [5] it was 0.947; in test [6], 0.221. The composite z-score in the test on Sam68 (KHDRBS1) is -0.495; in test [7], 0.13; in test [8] it was 0.0811; in test [9], 0.496; in [10] it was -0.387; in test [11], -0.048. The composite z-score is 0.253 in test [12]; -0.351 in test [13]; 0.0573 in test [14]; -0.211 with Lefty1; -0.105 in [16]. Moreover, the composite Z-score in test [1] was 0.281 (inactive). Further, the z-score in test [15] is -0.118; in test [17] it was 0.502 (inactive).

For the compound `NC(=O)NCC#Cc1ccc2c(c1)[C@]1(C(=O)N2)[C@H](c2ccc(O)cc2)N2[C@H](c3ccccc3)[C@H](c3ccccc3)OC(=O)[C@H]2[C@@H]1C(=O)N1CCCCCCC1`, the composite z-score is -0.476 with Albumin (Bos taurus); 0.976 in [2]; -0.172 in test [3]; 0.39 in [4]; 0.594 in test [5]; 0.596 in test [6]. The composite z-score in the test on Sam68 (KHDRBS1) was 0.792; in test [7] it was 0.983; in test [8], 0.848; in test [9], 0.687; in [10], 0.564; in [11] it was -0.222. In addition, the composite z-score is 0.161 in test [12]; 1.34 in [13]; 0.25 in [14]; 1.02 in the test with Lefty1; 0.604 in [16]. The composite Z-score in test [1] was 0.645 (inactive). For the same compound, the z-score is 0.296 in test [15] and 0.363 (inactive) in [17].

As for `O=C1[C@H]2[C@H]3[C@H](O)[C@H](O)CC(=NOC[C@@H](O)COCc4ccco4)[C@@H]3CC[C@H]2C(=O)N1c1ccc(F)cc1F`, the composite z-score is -0.126 with Albumin (Bos taurus); -0.205 in test [2]; -0.14 in test [3]; -0.438 in test [4]; -1.08 in test [5]; 0.0425 in test [6]. For the same compound, the composite z-score is 0.235 in the test on Sam68 (KHDRBS1); 1.38 in [7]; -0.359 in [8]; -0.0634 in test [9]; 0.126 in test [10]; -0.358 in test [11]. Further, the composite z-score in test [12] was -0.313; in test [13], 0.532; in test [14] it was 0.646; in the test on Lefty1, 0.59; in test [16] it was -0.385. Besides, in test [1], the composite Z-score was -0.397 (inactive). Further, the z-score is -0.808 in test [15] and 1.03 (inactive) in [17].

Turning to `CC(C)=CCCC(C)=CCON=C1[C@H]2CCn3c(=O)n(Cc4cc5c(cc4Cl)OCO5)c(=O)n3[C@H]2[C@H](O)[C@@H]2O[C@H]12`, the composite z-score with Albumin (Bos taurus) is -0.0415; in test [2], 0.204; in test [3] it was -0.131; in [4], -0.158; in test [5], -0.605; in test [6], 0.0561. The composite z-score in the test with Sam68 (KHDRBS1) is -0.218; in test [7] it was 1.08; in test [8] it was 0.598; in test [9], 0.321; in [10], 0.349; in [11], 0.138. The composite z-score in test [12] was 0.544; in [13] it was 0.908; in test [14], 0.367; with Lefty1, 0.889; in test [16], -0.0863. Moreover, the composite Z-score in [1] is -0.116 (inactive). The z-score is -0.939 in [15] and 0.196 (inactive) in test [17].

Turning to `C[N+](C)(C)CCCCCCNC(=O)[C@@H]1C[C@@H]2C(=O)N3CCC[C@H]3C(=O)N2[C@@H]1c1cccc(OCCO)c1`, the composite z-score with Albumin (Bos taurus) is -0.45; in test [2], -0.182; in test [3], -0.205; in [4], 0.581; in test [5], 1.56; in test [6], 0.338. For the same compound, the composite z-score in the test on Sam68 (KHDRBS1) was 0.927; in test [7], 0.954; in [8], 0.743; in test [9] it was 1.06; in [10], 0.049; in test [11], 0.622. Moreover, the composite z-score in test [12] is -1.47; in test [13], 1.27; in test [14], 0.941; with Lefty1, 0.915; in test [16] it was -0.122. For the same compound, the composite Z-score in [1] was 0.372 (inactive). Further, the z-score in test [15] was -0.518; in [17], 0.688 (inactive).

For `CCCCC(=C=CC[C@H](O)c1ccccc1OCCO)C[C@H](O)COCc1ccccc1`, the composite z-score is 0.355 with Albumin (Bos taurus); -0.0362 in [2]; -0.147 in test [3]; 0.669 in [4]; 0.0513 in test [5]; 1.27 in test [6]. The composite z-score in the test on Sam68 (KHDRBS1) was -0.0664; in test [7] it was -0.632; in test [8], 0.874; in [9], -1.29; in test [10], -0.138; in test [11], 0.329. Further, the composite z-score was -0.256 in [12]; 0.103 in test [13]; 0.189 in [14]; -0.0107 in the test on Lefty1; -0.142 in test [16]. Besides, the composite Z-score in test [1] is 2.26 (inactive). The z-score in [15] is 0.544; in test [17] it was -0.676 (inactive).

For the compound `CO[C@@H]1COC(=O)[C@H](C)NC(=O)[C@@H](C)COC(=O)CCC[C@H]1C`, the composite z-score in the test with Albumin (Bos taurus) is -0.163; in [2] it was 0.111; in test [3] it was -0.161; in test [4], 0.409; in [5], 0.421; in test [6], -0.0546. Besides, the composite z-score in the test with Sam68 (KHDRBS1) is 0.769; in [7], 0.777; in test [8], -0.288; in test [9], -0.356; in test [10], 0.0754; in test [11] it was 0.574. In addition, the composite z-score is -0.796 in test [12]; 0.775 in test [13]; 0.851 in [14]; 0.784 in the test on Lefty1; 0.405 in test [16]. In addition, the composite Z-score in [1] was -0.0735 (inactive). In addition, the z-score in test [15] is -0.816; in test [17] it was 0.981 (inactive).

Source of the values: PubChem BioAssay.
